Structures are written as SMILES. Hit rate of the full screen: of about 360,000 compounds, about 2,800 (0.78%) were called active. The entries come from a sample that favours actives as a whole. Values without a mark were called inactive. Rule as the data show it: active = inhibition above about 26%; inactive = the rest.

In general, inhibition refers to the relative decrease from the control value, in per cent.

The test system of the assay is Nicotinate-nucleotide adenylyltransferase NadD (Staphylococcus aureus N315). Kind of assay: S. aureus NadD enzyme activity blockers – biochemical, colorimetric, uHTS, primary screen (AID 602399). The note with it: purified NadD enzyme, colorimetric absorbance read-out; at 20 µM; stronger effect = higher value.
Consider `O=C1NC(=O)N(Cc2ccco2)C(=O)/C1=C\c1ccc(-c2ccc(F)cc2)o1`, for which the inhibition is 38.2% (active).
On to `CC1=CC(=Cc2sc3ccccc3[n+]2C)C=C(C)O1`, for which the inhibition was 1.49%.
`CCCCn1c(=O)c(C(=O)Nc2ccccc2Cl)c(O)c2ccccc21`: the inhibition is -7.15%.
For the compound `COC(=O)C1=C(c2cc3ccccc3o2)C[C@@H]2CC[C@H]1N2C(=O)NC1CCCCC1`, the inhibition was 0.201%.
The result for `CC1(C)C(c2ccccc2)=NC(c2cccnc2)=[N+]1[O-]` reads -1.36%; that for `CCCCCn1c(=O)c(C(=O)NCc2ccccc2)c(O)c2ccccc21`, 1.88%; that for `Cc1cccc(N2C(=O)NC(=O)/C(=C\c3cnn(-c4ccccc4)c3)C2=O)c1`, 31.6% (active).
In the case of `O=C(Cn1c(=O)n(CC2CS2)c2ccccc21)N1CCCCC1` (stereo not given) it was -1.82%.
For `COCc1cc(OC(=O)N(C)C)nc(-c2ccc(C)c(Cl)c2)n1`, the inhibition is -4.84%.
In the case of `COC1=C[C@@H]2[C@@H]3Cc4ccc(OC)c(O)c4[C@]2(CCN3C)CC1=O`, the inhibition is 3.24%.
The result for `CCN1C(=O)NC(=O)C2(CCCC2)C1=O` reads 1.24%; that for `CCOC(=O)c1c(C)c(C(=O)N2CCC3(CC2)OCCO3)c(C)n1CC`, -2.05%.
In the case of `COC1C(O)C(C)OC(OC2CCC3(C=O)C(CCC4C3CCC3(C)C(C5=CC(=O)OC5)CCC43O)C2)C1O` (stereo not given) it was -4.34%.
The result for `COC(=O)CN1C(=O)C2(C(C(=O)OC)=C(N)Oc3ccccc32)C2=C1CC(C)(C)CC2=O` (stereo not given) reads -11.2%; that for `CCCCCn1c(=O)c(C(=O)Nc2c(C)n(C)n(-c3ccccc3)c2=O)c(O)c2ccccc21`, 29.9% (active).
As for `Cc1cccc(NC(=O)N2CC3CC(C2)c2cccc(=O)n2C3)c1` (stereo not given), the inhibition was -1.21%.
Regarding `Clc1ccc2nc3c(c(-c4ccccc4)c2c1)CNCC3`, the inhibition was -4.51%.
The result for `O=c1[nH]c(CN2CC=C(c3ccccc3)CC2)nc2scc(-c3cccs3)c12` reads 29.6% (active); that for `c1cc2c(cc1C1OCC3C(c4ccc5c(c4)OCO5)OCC13)OCO2` (stereo not given), 1.25%.
Regarding `COc1cccc(-c2nc3ccc(N4CCN(C)CC4)cc3[nH]2)c1`, the inhibition is -5.51%.
